Source: PubChem BioAssay (National Center for Advancing Translational Sciences (NCATS))
Rows were chosen to be rich in hits. Some 13% of all compounds tested hit in one or more screens of this group.
HCMV antiviral = blocks human cytomegalovirus replication; HFF cells, HCMV-luciferase reporter, 72 h; active compounds read low; hit rate 4.5% among 410,000; activity change, negative = inhibition, % at 57.5 µM; in the data active = activity change below about -60%; inconclusive = no clear call, values can overlap the other calls; inactive = above about -39%
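Cell-based, HFFs, 1000 cells/well, 16 h 37C; cpds in DMSO + HCMV-luc, MOI 1 PFU/cell; 72 h 37C; OneGlo luminescence after 5 min RT; norm. to buffer vs Salinomycin 10uM.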
Pf growth 96h = inhibits malaria parasite growth, 96 h | P. falciparum luciferase reporter growth, 96 h | hit rate 6.9% among 320,000 | Potency, µM (highest dose often 28.7 µM), inactives show at the highest dose activity change, negative = inhibition, most hits filed as inhibitors; note: potency is the fitted concentration of half-maximal effect
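Parasite growth measured via integrated firefly luciferase reporter in P. falciparum. Infected erythrocytes at 2% hematocrit, 0.05% parasitemia final were treated 96 hours at 37 C under 5% CO2, and luminescence was read.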
HCV inh = blocks hepatitis C virus; Huh7.5.1 HCVcc-Cre infection, luciferase reporter, 44 h; Potency, µM (highest dose often 41.8 µM), inactives show at the highest dose activity change, negative = inhibition, usual class: inhibitors; hit rate 3.4% among 340,000; note: potency is the fitted concentration of half-maximal effect
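Infectious HCV cell culture screen: compound-treated cells (1,000/well, pre-plated 4 h) are infected with HCVcc-Cre at roughly 0.5 moi and grown 44 h. Infection is quantified by luciferase signal after 15 min substrate incubation at room temperature.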
Pf growth 48h = P. falciparum growth inhibition at 48 hours (one generation). AID 504832. hit rate 5.9% among 310,000. Potency, µM (series often up to 28.7 µM), inactives show at the highest dose activity change, negative = inhibition, hits mostly inhibitors. P. falciparum luciferase growth in erythrocytes, 48 h; note: potency is the fitted concentration of half-maximal effect
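Parasite viability was followed by luminescence of a genomically integrated firefly luciferase. Cultures held 0.1% parasitemia at 2% hematocrit (final), incubated under 5% CO2 at 37 C.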
* marks the source's active call; other numbers are inactive results; i = inactive; ? = inconclusive; . = not tested or not shown. Unless noted, calls come from the whole dose curve; as a rule, active = well fitted inhibition curve with a large enough effect; inconclusive = small, poorly fitted or top-dose-only effect, or another doubt; inactive = no such curve, though single readings can be large or run the other way. % is set by controls: 0 for no effect and ±100 for the full control effect.

SMILES | HCMV antiviral | Pf growth 96h | HCV inh | Pf growth 48h
CCC(C)NC(=O)CSc1nc2c(sc3ccccc32)c(=O)n1Cc1ccccc1Cl (configuration not stated) | 7.8 | . | . | .
CC[C@@H]1Cc2[nH][nH]c(=O)c2[C@@H](c2ccc(Cl)cc2)O1 | -3.6 | . | . | .
CC(c1ccccc1)n1c(SCC(=O)N2CC(=O)Nc3ccccc32)nc2ccccc2c1=O (configuration not stated) | -81.4* | 5.22µM* | ? | 13.1µM*
COc1ccc(S(=O)(=O)Nc2ccc(F)cc2)cc1N(C)S(=O)(=O)c1ccc(Cl)cc1 | -71.8* | -20.2% | ? | 5.22µM*
CCn1c(SCC(=O)NCc2ccccc2)nnc1-c1c[nH]c2ccccc12 | 14.1 | . | -29.1% | -22.2%
Cc1ccc2[nH]c(=O)c(CN(Cc3cccs3)Cc3nnnn3Cc3ccccc3)cc2c1 | -17.9 | -12.9% | 5.3% | 11.7µM*
COc1ccccc1C1c2ccc3ccccc3c2Oc2ncn(CCN(C)C)c(=N)c21 (configuration not stated) | -100.9* | 2.33µM* | 12.6µM* | 3.29µM*
CC(=O)N1CCSc2ccc(S(=O)(=O)Nc3cccc(C)c3)cc21 | ? | ? | 14.1µM* | -8.5%
CN(C(=O)c1cc2c(=O)n3ccccc3nc2n1C)c1ccccc1 | 76.5 | . | . | .
O=C(N/N=C\c1ccc([N+](=O)[O-])s1)C1COc2ccccc2O1 (configuration not stated) | -3.6 | -10.3% | 10µM* | ?
COc1cc(OC)c2ccc(=O)oc2c1C(CCN1CCCCC1)c1ccc(N(C)C)cc1 (configuration not stated) | 55.1 | ? | 11.8% | ?
CC[C@@H](C)C(NC(=O)OC(C)(C)C)c1cn([C@@H](Cc2cc3ccccc3[nH]2)C(=O)N2CCN(C(=O)OC(C)(C)C)CC2)nn1 (some centres not stated) | 7.1 | 3.7µM* | ? | ?
C=C[C@@H]1c2cc(C)ccc2N(S(=O)(=O)c2ccc(C)cc2)[C@H](c2ccc(OC(C)=O)cc2)C1(C#N)C#N | -97.4* | ? | 8.91µM* | ?
COc1ccc([N+](=O)[O-])cc1NC(=O)CSc1nc(C)c(C)c(C)n1 | 50.8 | 29.3% | 14.6% | -3.6%
O=C(O)c1ccc(/C=N/Nc2ncc(Cl)cc2Cl)cc1 | -38.9 | 48.0% | 23.7% | 44.6%
Cc1cccn2c(=O)nc(SCC(=O)N3N=C(c4cccs4)CC3c3ccc(F)cc3)nc12 (configuration not stated) | -23.1 | 3.7µM* | ? | 8.28µM*
Cc1c(/C=C/C(=O)c2ccc(C(C)C)cc2)cnn1C | -87.1* | 27.7% | 31.6µM* | 3.0%
S=C(NCc1cccs1)Nc1cc(Cl)cc(Cl)c1 | -100.0* | ? | ? | ?
COc1cccc(-c2ncn(CCc3ccccc3OC)c2CC(C)C)c1 | -88.0* | . | . | .
CCc1ccccc1NC(=O)c1oc(=O)c2ccccc2c1-c1ccccc1 | -0.8 | . | . | .
O=C(Nc1ccc(N2CCCC2)cc1)c1cccc(-c2cc3ccccc3oc2=O)c1 | -63.3* | 0.415µM* | -3.9% | 8.9%
CCc1ccc2c(c1)c(=O)c(S(=O)(=O)c1ccccc1)cn2CC(=O)Nc1cc(C)ccc1C | -13.9 | . | . | .
Cn1c(=O)n(C)c2cc(N3CCCCC3)c(NC(=O)c3cccc(Cl)c3)cc21 | 0.0 | ? | ? | 10.4µM*
C=CCN(c1ccccc1OC)S(=O)(=O)c1ccc(Cl)c(C(=O)Nc2ccc(N3CCOCC3)cc2)c1 | -16.8 | 4.15µM* | ? | 5.86µM*
CCOC(=O)C1CCN(Cc2ccccn2)CC1 | . | 10.4µM* | . | 8.6%
SMILES | HCMV antiviral | Pf growth 96h | HCV inh | Pf growth 48h
Cc1ccc(S(=O)(=O)N2CCN(C(=O)COC(=O)Cc3ccc(F)cc3)CC2)c(C)c1 | 10.0 | 5.1% | 5.7% | 10.4%
Cc1ccc(C(=O)NNC(=O)c2ccc(NC(=O)C(C)(C)C)cc2)cc1 | -12.7 | 14.7µM* | 1.5% | 5.9%
CCOC(=O)c1cc(S(=O)(=O)Nc2ccc(C)cc2Cl)[nH]n1 | -12.2 | . | . | .
CCOC(=O)c1ccc(NC(=O)NC2CC3CCC(C2)N3)cc1 (configuration not stated) | -27.2 | i | 17.8µM* | -13.9%
COc1ccc(C2c3ccc(O)cc3Oc3ncn(Cc4ccco4)c(=N)c32)cc1OC (configuration not stated) | ? | -30.2% | ? | ?
O=C(O)CCn1c(=O)c2cccn2c2cccnc21 | 55.5 | . | . | .
